Some of the results follow. The true hit rate is not given.
Target: furin, P09958
Experiment: furin cleavage Z-score vs untreated control; higher = more cleavage, active = 3.5 or more, inactive = 1 or less, 8 variable residues between constant flanks
How it was run: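 Furin-free reactions served as the baseline for the cleavage Z-score, which is the log read count lowess-adjusted and scaled by median absolute deviation. Counts came from released DNA, adapter-tagged by PCR and sequenced. Purified furin had cut 8-mer peptides fused to a cDNA oligonucleotide on magnetic beads during 7.5, 15 or 30 min at 1:10 enzyme:substrate.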
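Note: purified furin at 1:10 enzyme:substrate in 50 mM HEPES pH 7.5.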

furin, P09958, sequence (P09958 whole entry): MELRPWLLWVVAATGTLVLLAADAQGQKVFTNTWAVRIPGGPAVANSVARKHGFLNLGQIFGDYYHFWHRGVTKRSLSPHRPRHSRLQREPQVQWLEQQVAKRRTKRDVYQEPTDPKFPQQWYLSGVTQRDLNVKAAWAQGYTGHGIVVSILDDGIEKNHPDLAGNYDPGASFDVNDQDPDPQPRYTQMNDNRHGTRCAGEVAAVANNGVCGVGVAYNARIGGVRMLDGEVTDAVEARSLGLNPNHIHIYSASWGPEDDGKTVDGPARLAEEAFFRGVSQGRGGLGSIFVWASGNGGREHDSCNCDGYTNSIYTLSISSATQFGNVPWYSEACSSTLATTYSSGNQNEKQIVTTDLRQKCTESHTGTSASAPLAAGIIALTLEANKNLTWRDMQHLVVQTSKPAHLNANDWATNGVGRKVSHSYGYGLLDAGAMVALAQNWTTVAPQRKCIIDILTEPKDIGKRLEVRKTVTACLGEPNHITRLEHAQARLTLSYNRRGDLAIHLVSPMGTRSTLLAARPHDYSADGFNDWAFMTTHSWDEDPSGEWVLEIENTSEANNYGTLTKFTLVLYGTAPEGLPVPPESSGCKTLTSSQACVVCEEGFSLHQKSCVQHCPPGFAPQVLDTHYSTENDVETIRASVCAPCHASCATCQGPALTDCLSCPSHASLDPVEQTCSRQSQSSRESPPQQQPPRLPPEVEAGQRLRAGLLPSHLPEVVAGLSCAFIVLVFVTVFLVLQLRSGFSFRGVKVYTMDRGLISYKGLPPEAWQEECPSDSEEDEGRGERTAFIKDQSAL

Sequence | furin cleavage Z-score (7.5 min) | furin cleavage Z-score (15 min) | furin cleavage Z-score (30 min)
CASWHLNSTAAGNASASA [HC370] | 0.22 (inactive) | -0.449 (inactive) | 0.876 (inactive)
CARRRRSFRRAGNASASA [FS-376] | 5.2 (active) | 6.31 (active) | 8.15 (active)
CADSRGSLLSAGNASASA [HC734] | -0.053 (inactive) | -0.939 (inactive) | -0.328 (inactive)
CARRRRSLPEAGNASASA [FS-2796] | 9.29 (active) | 10.5 (active) | 8.81 (active)
CARRRRCLNGAGNASASA [FS-1783] | 5.37 (active) | 5.63 (active) | 3.81 (active)
CAKRRRSLHHAGNASASA [FS-1672] | 4.3 (active) | 5.5 (active) | 6.07 (active)
CASTPCSAHHAGNASASA [HC2575] | -0.38 (inactive) | -0.288 (inactive) | 0.459 (inactive)
CARPWRDLPEAGNASASA [FS-3031] | -1.17 (inactive) | 0.355 (inactive) | -0.221 (inactive)
CATSPCSGSWAGNASASA [HC1857] | -0.464 (inactive) | -0.0771 (inactive) | -1.88 (inactive)
CASFPCSAHLAGNASASA [HC2487] | -0.137 (inactive) | -0.966 (inactive) | -0.392 (inactive)
CAGPLRSKRRAGNASASA [FS-128] | 3.54 (active) | 3.82 (active) | 0.894 (inactive)
CARPLRSSERAGNASASA [FS-2056] | -0.31 (inactive) | -0.454 (inactive) | -0.848 (inactive)
CAQPTRSKRRAGNASASA [FS-140] | 8.89 (active) | 11.6 (active) | 8.5 (active)
CAGVYLLPRRAGNASASA [HC177] | -0.35 (inactive) | 0.113 (inactive) | 0.636 (inactive)
CAQPIPKARRAGNASASA [HC192] | -0.161 (inactive) | 1.41 | -0.434 (inactive)
CARPTRPLEVAGNASASA [FS-2747] | -0.707 (inactive) | -0.831 (inactive) | 0.199 (inactive)
CARLPRSVRSAGNASASA [FS-1263] | 5.43 (active) | 4.73 (active) | 4.77 (active)
CARLGRQVDSAGNASASA [FS-1738] | 0.0659 (inactive) | 0.283 (inactive) | 1.6
CARLHRFAPPAGNASASA [HC1225] | -1.52 (inactive) | 1.01 | 0.153 (inactive)
CARRQRGAEAAGNASASA [FS-1782] | 0.38 (inactive) | -0.365 (inactive) | 1.17
CARSFRSVRSAGNASASA [FS-3233] | -0.0905 (inactive) | 1.16 | 1.57
CARLPRGAEAAGNASASA [FS-1743] | 3.99 (active) | 2.77 | 3.19
CAMTRYSAPPAGNASASA [HC1542] | 1.05 | -0.0414 (inactive) | -1.39 (inactive)

Sequence | furin cleavage Z-score (7.5 min) | furin cleavage Z-score (15 min) | furin cleavage Z-score (30 min)
CARQLRSAPPAGNASASA [FS-2758] | 3.01 | 4.5 (active) | 4.16 (active)
CARLPRSAPPAGNASASA [FS-2572] | 5.97 (active) | 5.41 (active) | 5.19 (active)
CAPAPSGCPPAGNASASA [HC1346] | -1.72 (inactive) | -0.997 (inactive) | -0.764 (inactive)
CARFWKSAPPAGNASASA [FS-2140] | -0.578 (inactive) | 0.202 (inactive) | -1.15 (inactive)
CALLISQAEAAGNASASA [HC530] | -0.545 (inactive) | -1.15 (inactive) | -0.368 (inactive)
CALEFWEGVFAGNASASA [HC938] | 0.499 (inactive) | -0.214 (inactive) | -0.35 (inactive)
CAMDECSQHLAGNASASA [HC1691] | -1.05 (inactive) | -0.767 (inactive) | -1.23 (inactive)
CAEHPCHRPSAGNASASA [HC2335] | 0.592 (inactive) | 0.873 (inactive) | -0.909 (inactive)
CADTEVAASCAGNASASA [HC566] | 0.247 (inactive) | 0.504 (inactive) | -0.572 (inactive)
CARGKRATTVAGNASASA [FS-3249] | 8.17 (active) | 9.95 (active) | 8.35 (active)
CARGMRALGVAGNASASA [FS-1710] | -0.000681 (inactive) | 0.448 (inactive) | 0.128 (inactive)
CARGGRDHGDAGNASASA [FS-2014] | -0.697 (inactive) | -0.0412 (inactive) | -1.45 (inactive)
CARGKRAITDAGNASASA [FS-2554] | 9.38 (active) | 10.5 (active) | 9.27 (active)
CARFGRGFTVAGNASASA [FS-2922] | 0.116 (inactive) | 0.0326 (inactive) | 0.349 (inactive)
CARGKPGIYRAGNASASA [HC907] | 0.0246 (inactive) | 1.3 | 0.963 (inactive)
CAWPLYGNEGAGNASASA [HC202] | 0.645 (inactive) | -0.347 (inactive) | 0.229 (inactive)
CAEVVTMTWVAGNASASA [HC148] | 0.302 (inactive) | 0.42 (inactive) | 1.21
CAPALSTGLIAGNASASA [HC502] | 1.72 | 1.24 | -0.0208 (inactive)
CARRKRTAVTAGNASASA [FS-2070] | 8.61 (active) | 9.73 (active) | 8.8 (active)
CAMAFTAAVTAGNASASA [HC1056] | 0.143 (inactive) | -0.123 (inactive) | 0.0661 (inactive)
CARNKRYALTAGNASASA [FS-2730] | 4.76 (active) | 6.64 (active) | 8.66 (active)
CARRKRYALTAGNASASA [FS-2231] | 5.6 (active) | 9.1 (active) | 7.92 (active)
CARFDRFILTAGNASASA [FS-2331] | -0.835 (inactive) | 0.56 (inactive) | 1.87

Reference: the supplement of paper PMC3545927
